# Source: PMC4336329 (PLoS ONE, 2015)
# The whole screen tested about 310,000 compounds, of which about 2,200 (0.71%) showed an effect of 50% or more. Effects have a minus sign here. The entries come from a sample that favours strong results as a whole.
# Target: human ether-à-go-go-related gene (hERG) potassium channel (human, UniProt Q12809)
# Assay: primary screen, population patch clamp on CHO cells stably expressing hERG; higher = less effect of the substance
# Chain of human ether-à-go-go-related gene (hERG) potassium channel (Q12809 whole entry, looked up): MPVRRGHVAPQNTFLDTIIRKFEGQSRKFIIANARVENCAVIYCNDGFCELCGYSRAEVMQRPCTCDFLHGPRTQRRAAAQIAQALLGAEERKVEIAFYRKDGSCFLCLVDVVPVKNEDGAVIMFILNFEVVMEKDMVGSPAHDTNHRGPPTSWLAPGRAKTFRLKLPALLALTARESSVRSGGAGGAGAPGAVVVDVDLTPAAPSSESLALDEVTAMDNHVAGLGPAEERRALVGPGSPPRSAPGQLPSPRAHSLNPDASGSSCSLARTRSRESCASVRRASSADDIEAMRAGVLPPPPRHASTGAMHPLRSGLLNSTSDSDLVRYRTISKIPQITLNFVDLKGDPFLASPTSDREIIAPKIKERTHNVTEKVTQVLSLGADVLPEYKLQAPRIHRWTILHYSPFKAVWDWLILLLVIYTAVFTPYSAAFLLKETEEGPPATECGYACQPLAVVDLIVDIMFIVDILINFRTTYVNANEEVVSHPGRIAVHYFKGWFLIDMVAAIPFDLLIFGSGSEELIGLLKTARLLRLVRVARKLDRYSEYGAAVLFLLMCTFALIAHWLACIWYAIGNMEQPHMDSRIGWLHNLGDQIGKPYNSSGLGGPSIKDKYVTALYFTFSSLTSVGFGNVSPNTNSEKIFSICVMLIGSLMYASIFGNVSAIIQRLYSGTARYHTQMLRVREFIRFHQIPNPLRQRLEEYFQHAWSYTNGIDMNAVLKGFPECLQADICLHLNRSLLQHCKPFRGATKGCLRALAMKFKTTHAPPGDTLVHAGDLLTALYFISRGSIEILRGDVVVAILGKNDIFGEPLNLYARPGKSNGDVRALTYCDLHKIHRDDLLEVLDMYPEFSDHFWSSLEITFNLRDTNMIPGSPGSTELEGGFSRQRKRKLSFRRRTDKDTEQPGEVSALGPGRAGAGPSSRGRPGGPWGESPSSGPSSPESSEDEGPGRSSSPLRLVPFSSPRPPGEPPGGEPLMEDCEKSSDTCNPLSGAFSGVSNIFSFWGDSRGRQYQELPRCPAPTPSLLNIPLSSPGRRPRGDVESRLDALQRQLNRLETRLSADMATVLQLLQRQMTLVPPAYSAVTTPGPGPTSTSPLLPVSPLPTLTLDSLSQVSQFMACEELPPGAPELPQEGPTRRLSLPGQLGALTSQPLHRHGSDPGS
row,SMILES,"hERG current change (%, negative = inhibition) at 1uM [%]"
1,Cc1ccc(CN2CCN(Cc3ccc(C)s3)CC2CCO)cc1 (centres unmarked),-67.3
2,Cn1c(C(=O)NC2CCCCC2)cc2c(=O)n3ccccc3nc21,13.4
3,Cn1nc2c(c1C(=O)N1CCCC(C(=O)c3cc(F)ccc3F)C1)CCCC2 (centres unmarked),10.8
4,COC(=O)c1[nH]c2ccccc2c1NC(=O)C(C)N1CC(C)OC(C)C1 (centres unmarked),10.2
5,Cc1ccc(NC(=O)CN2CCC(NC(=O)c3cccc(F)c3)CC2)cc1C,-13.4
6,CN(C)c1ccc(/C=C/C(=O)c2ccccc2)cc1[N+](=O)[O-],-0.74
7,COc1ccc(CN(CC(=O)NC2CCCCC2)C(=O)CCCC(=O)Nc2ccccn2)cc1,9.4
8,CCCCn1c(SCC(=O)NC2CCCC2)nc2ccccc2c1=O,4.94
9,Cc1ccc(S(=O)(=O)N(CCC#N)CCN2CCCC2)cc1,2.4
10,CCOC(=O)c1ccc(NC(=O)[C@@H](NC(N)=O)C(C)C)cc1,-0.13
11,OC(CCCN1CCC(O)(c2ccc(Cl)cc2)CC1)c1ccc(F)cc1 (centres unmarked),-72.7
12,O=C(O)CCn1nnc(-c2ccccc2)n1,10.7
13,CCC(C)(C)NC(=O)CN(C(=O)c1snc(C(N)=O)c1N)c1ccc2c(c1)OCO2,3.43
14,COc1ccc(N(C(=O)/C=C/c2ccc(OC)c(OC)c2)C2=CC3CCC(C2)N3C)cc1.Cl (centres unmarked),-42.8
15,CCCN(c1ccc(OCC)cc1)S(=O)(=O)c1ccc2c(c1)CCN2C(=O)CCC(=O)O,12.5
16,CCOC(=O)Cn1c(=O)oc2cc(S(=O)(=O)N(C)c3cccc(C)c3)ccc21,-1.77
17,Cc1oc(-c2ccc(Cl)cc2)nc1CN1CCC(C(=O)NCc2ccco2)CC1,-58.3
18,CC1=Nc2cc(C(=O)NCCCN3CCOCC3)ccc2Sc2c(C)ccc(C)c21,14.7
19,O=C(CNC(=S)N(CCCN1CCOCC1)Cc1cccs1)NCCCN1CCOCC1,16.3
20,CCCOC(=O)c1ccc(NS(=O)(=O)c2cccs2)cc1,8.05
21,COc1ccccc1N1CCN(S(=O)(=O)c2ccc(-c3cnc(C4CC4)o3)cc2)CC1,14
22,Cc1cc(CSc2ccccc2C(=O)O)on1,11.6

row,SMILES,"hERG current change (%, negative = inhibition) at 1uM [%]"
1,CCOC(=O)CSc1nnc(COc2cccc(C)c2)o1,10.6
2,Cc1ccccc1C(=O)Nc1ccnn1C1CCN(CC2CC=CCC2)CC1 (centres unmarked),-33.5
3,CCN(CC1CCCO1)C(=O)c1cc(COc2ccccc2SC)on1 (centres unmarked),-58.9
4,O=C(O)C(=O)O.c1ccc(-c2ccccc2OCCCN2CCCCC2)cc1,-69.1
5,CCCn1c(N)c(C(=O)CN(C)CC(=O)Nc2c(Cl)cccc2Cl)c(=O)[nH]c1=O,0.55
6,C/C=C/c1ccc(OCCCNC)c(OC)c1.O=C(O)C(=O)O,-10.9
7,CCOC(=O)N1CCN(C(=O)/C(=C/c2cccc3ccccc23)NC(=O)c2ccc(OC)cc2)CC1,-10.5
8,O=C1N(c2ccc(Cl)cc2)C(c2cccnc2)N2CCCN12 (centres unmarked),6.95
9,COc1ccc(NC(=O)CNS(=O)(=O)c2ccc3nc(C)sc3c2)c(OC)c1,1.77
10,CCN(CC)c1ccc(CNc2nc3ccccc3n2CCN2CCCCC2)cc1,-18
11,COCC1CCN(Cc2cn[nH]c2-c2ccc(OC)c(F)c2)C1 (centres unmarked),3.17
12,CCCCN(C)CCN1C(=O)C2C(C(=O)Nc3ccc(C)cc3)C3C=CC2(O3)C1C(=O)NC1CCCCC1 (centres unmarked),15.1
13,COc1ccc(OCCCCN2CCC(C)CC2)cc1.O=C(O)C(=O)O,0.418
14,Cc1ccc(C(=O)C2CCN(CC(=O)NCc3ccc(F)cc3)CC2)cc1,-17.5
15,O=C(Nc1nc(-c2cccs2)cs1)c1ccc(Cl)s1,-6.43
16,CCn1cc(C2N3CC4(C)CN2CC(C)(C3)C4=O)c2ccccc21 (centres unmarked),4.63
17,Cc1ccc(C(=O)N/C(=C\c2ccccc2)C(=O)NCCCn2ccnc2)cc1,-87
18,COCc1c(C(=O)NCc2ccccc2CN2CCCC2)oc2ccccc12,-34
19,O=C(N/C(=C\c1ccc([N+](=O)[O-])cc1)C(=O)N1CCOCC1)c1ccco1,-57.1
20,CCN(CC)CCCN(C(=O)c1cccs1)c1nc(-c2ccc(OC)cc2)cs1,-71.8
21,COC(=O)c1cc(NC(=O)Cc2ccc(OC)cc2)cc(C(=O)OC)c1,14.7
22,O=C1N=C2SCCN2/C1=C\c1ccccc1Cl,5.64

row,SMILES,"hERG current change (%, negative = inhibition) at 1uM [%]"
1,COc1ccc(CCNC(C)CCc2ccc(OC)cc2)cc1 (centres unmarked),-2.61
2,Cc1cc(OCCCN2CCN(Cc3ccccc3)CC2)ccc1[N+](=O)[O-].O=C(O)C(=O)O,-52.5
3,CCOC(=O)C1CCN(C(=O)c2sc3nc(C)nc(N4CCC(C)CC4)c3c2C)CC1,-1.96
4,O=C1N/C(=N/N=C/c2ccc(O)cc2)SC1Cc1ccccc1 (centres unmarked),-0.776
5,CCOC(=O)C1(Cc2cccc(OC)c2)CCN(Cc2ccc(OC)c(O)c2)CC1,-16.9
6,COc1ccc(CN2C3CCC2CC(NC(=O)c2cccc(F)c2)C3)cc1 (centres unmarked),-81.1
7,CC1CCN(C(=O)c2cccc(S(=O)(=O)N3CCCCC3)c2)CC1,2.17
8,COc1ccc(OC)c(C(=O)CSc2nnc(Cc3cccs3)n2CCc2ccccc2)c1,-6.84
9,Cc1ccccc1-c1noc(CCC(=O)NCCc2ccccc2)n1,10.4
10,CC[C@]12CCCN3CCc4c(n(c5ccccc45)[C@@](O)(C(=O)OC)C1)[C@@H]32,-85.4
11,CCN(CC)CCNC(=O)c1cn(CC)c2ccc(S(=O)(=O)N(C)C3CCCCC3)cc2c1=O,9.42
12,COc1cc(CCC(=O)OCC(=O)Nc2ccc(C)cc2Cl)cc(OC)c1OC,15.1
13,COC(=O)c1sc(NC(=O)c2cc(-c3ccccc3)nc3ccccc23)c(C#N)c1C,-6.75
14,CCOC(=O)C(CC)Sc1nc2c(c(=O)[nH]c(=O)n2C)n1CCc1ccccc1 (centres unmarked),-30.9
15,O=C(c1ccco1)N1CCN(Cc2nnc(-c3ccccc3)o2)CC1,-6.25
16,S=c1[nH]nc(-c2cc(-c3ccco3)[nH]n2)n1-c1ccccc1,3.15
17,O=[N+]([O-])c1ccc(N2CCN(Cc3ccc4c(c3)OCO4)CC2)nc1,-29.2
18,OCCC1CN(Cc2cccn2-c2nccs2)CCN1CCc1ccccc1 (centres unmarked),-57.1
19,COc1ccc(N2CC(C(=O)N3CCC4(CC3)CC(=O)c3ccccc3O4)CC2=O)cc1 (centres unmarked),-34.8
20,Cc1cc(C(=O)NC2=NCCS2)cs1,-13
21,CC(=O)N1CCC(C(=O)NC2CC(C)(C)Cc3c2cnn3-c2ccc(F)cc2)CC1 (centres unmarked),-11.3
22,O=C(N/N=C/c1ccc(Cl)s1)C(O)c1ccccc1 (centres unmarked),16.4

row,SMILES,"hERG current change (%, negative = inhibition) at 1uM [%]"
1,COc1cccc(-c2nc(CS(=O)(=O)CC(=O)NCCCN3CCOCC3)c(C)o2)c1,10.9
2,CCOC(=O)c1c(C)n(CC(O)c2ccccc2)c2ccc(O)cc12 (centres unmarked),13.6
3,O=C(c1ccc(OC2CCN(Cc3ccc(F)cc3)CC2)cc1)N1CCCC1,7.68
4,COC(=O)c1c(NC(=O)CSc2ncn[nH]2)sc(C)c1C,11.2
5,CC(NCC(=O)NCCc1ccc(S(N)(=O)=O)cc1)c1ccc(F)cc1 (centres unmarked),15.1
6,COC(=O)c1ccc(S(=O)(=O)NCCSc2nnc3c4ccccc4n(C)c3n2)cc1,1.09
7,COc1cccc(CC2(CO)CCCN(Cc3ccccc3-c3ccco3)C2)c1 (centres unmarked),-55.6
8,COC(=O)c1[nH]c2ccc(Br)cc2c1NC(=O)C(C)N1CCN(C2CCCCC2)CC1 (centres unmarked),-82.6
9,NC(=O)c1cc(S(=O)(=O)N2CCN(c3cccc(Cl)c3)CC2)cs1,18.9
10,CC(=O)/C=C\c1ccccc1OC(=O)c1cc2ccccc2oc1=O,16.3
11,CCCCNC(=O)C1CCCN(S(=O)(=O)c2ccc(S(=O)(=O)NCC(C)C)cc2)C1 (centres unmarked),-3.36
12,Cc1nc(NCCN2CCOCC2)c2oc3ccccc3c2n1.Cl,-8.71
13,Cn1c(=NC(=O)C2CC2)sc2cccc(F)c21,1.19
14,COc1ccc(OCC(=O)Nc2cc(-c3nn4c(C)nnc4s3)ccc2C)cc1,3.66
15,CCOC(=O)c1cc2c(=O)n3ccccc3nc2n(Cc2ccccc2)c1=N,-68.9
16,Cl.O=S1(=O)N=C(N(CCO)/N=C/c2ccncc2)c2ccccc21,7.58
17,CC[n+]1c(/C=C2\C=C(C)CC(C)(C)C2)sc2ccccc21.[I-],-4.87
18,COc1ccccc1N1CCN(C(=O)CSc2nc3ccccc3nc2N2CCCCC2)CC1,16.5
19,COc1ccc(OCCC(=O)c2ccc(OC)cc2)cc1,4.68
20,c1ccc(NC2=NCCCCS2)cc1,-9.85
